According to PubChem BioAssay (NCI):
Compounds without any hit were thinned out: in the full panel of roughly 83,000, 20% have a hit.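 Cell lines were cultured in 96-well plates, exposed to a single compound concentration, and assessed for percent growth 48 hours later.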 Values without a mark were called inactive. The source made the active and inactive calls.

system: HS 578T breast; assay: NCI-60 one-dose screen, 48 h (100 = growth as untreated, 0 = no growth, -100 = all killed); conditions: 10 µM unless noted
Experimental: Growth inhibition of the HS 578T human tumor cell line is measured as a screen for anti-cancer activity. Cells are grown in 96 well plates and exposed to the test compound for 48 hours. Compounds are tested at a single concentration, which is 10^-5 M for most compounds. The reported endpoint is percent growth (GI% or GIPRCNT), where numbers from 0 - 100% represent growth inhibition, and numbers from -100% - 0 represent cell death. For example, a value of 40 represents 60% growth inhibition. A value of 0 means no net growth occurred over the course of the experiment. A value of -40 indicates 40% of cells at the beginning of the experiment died by the end of the experiment. A value of -100 means all cells are dead at the end of the experiment.
NCI-60 Human Tumor Cell Lines Screen was performed using the standard one-dose NCI protocol, which is described in more detail at https://dtp.cancer.gov/discovery_development/nci-60/default.htm.
Compounds with GIPRCNT values below 10 were considered active. Activity score was based on GIPRCNT using the following formula: […]
Score is 0 for GIPRCNT values of 100 or above, 50 for GIPRCNT values of 0, and 100 for GIPRCNT values of -100.

| Compound | growth |
| --- | --- |
| C=C1C(=O)O[C@H]2[C@H]1CC/C(COC(=O)/C=C\C(=O)NCc1ccc(Cn3c(=O)sn(CCCl)c3=O)cc1)=C\CC[C@@]1(C)O[C@@H]21 | 110% |
| NS(=O)(=O)c1ccc(-c2cc(-c3nnc(SCC(=O)Nc4ccc(C(=O)/C=C/c5ccc(Cl)cc5)cc4)n3-c3ccccc3)c3ccccc3n2)cc1 | 84.3% |
| N#Cc1c(Nc2ccc(N3CCOCC3)cc2)nc(SCC(=O)c2ccc(Br)cc2)nc1-c1ccccc1 | 105% |
| C=C1C(=O)O[C@H]2[C@H]1CC/C(Cn1cc(CCC)nn1)=C\CC[C@@]1(C)O[C@@H]21 | 69.1% |
| COC(=O)c1ccc(NC(=O)Nc2ccc(C(=O)OC)cc2)cc1 | 92.8% |
| Cc1c(CC(=S)N2CCOCC2)nnn1-c1cccc(C(F)(F)F)c1 | 99.9% |
| CN(CCCNC(=O)CCOCCOCCOCCNC(=O)Cc1ccc2ccc3cccc4ccc1c2c34)CCCNc1cc(-c2ccc3ccccc3c2)nc2ccccc12 | -58.9% (active) |
| CC1=CC(c2ccco2)=C2C(N)=NNC2N1 (stereo not given) | 105% |
| COC(=O)c1nc(-c2ccccc2)oc1S(=O)(=O)NCC(c1ccc(Cl)cc1)N1CCOCC1 (stereo not given) | 85.8% |
| Cc1ccc(C=C2C(=O)NC(=O)NC2=O)cc1 | 105% |
| CC1(C)NCCC[C@]2(C)[C@H]3CC[C@H]4[C@H]5[C@H](C(=O)/C=C/c6cccnc6)CCC[C@]5(CO)CC[C@@]4(C)[C@]3(C)CC[C@@H]12 | 74.4% |
| Clc1c(Cl)[n+](Cc2ccc3ccccc3c2)cn1Cc1ccc2ccccc2c1 | 53.1% |
| CC1(C)N=C(N)N=C(N)N1c1cccc(CCc2ccccc2)c1 | 70.4% |
| O=C(N/N=C\c1cccc([N+](=O)[O-])c1)N/N=C/c1cccc([N+](=O)[O-])c1 | 97.9% |
| CN1CCN(Cc2ccc(NC(=O)c3cncc(C#Cc4cnc(N)c5ncccc45)c3)cc2C(F)(F)F)CC1 | -30.3% (active) |
| COc1ccc(-c2n[nH]c(=O)c3nc(NC(=S)Nc4ccc(Oc5ccccc5)cc4)sc23)cc1 | 97.7% |
| CC1C=CC(OC(=O)C(C)(O)CCC(O)(C(=O)OC2CC(O)C(C(C)C)CC2(C)O)C(C)C)(C(C)C)CC1 (stereo not given) | 22.4% [4.63 µM] |
| N[C@H]1CCC[C@@H]1NCCCCN1C(=O)c2cccc3cc([N+](=O)[O-])cc(c23)C1=O | 65.4% |
| CCN(CC)Cc1cc(Nc2ccnc3cc(Cl)ccc23)ccc1O | 91.6% |
| COC(=O)/C=C1/SC(=Nc2ccc([N+](=O)[O-])cc2)N(CCc2c[nH]c3ccc(O)cc23)C1=O | 47.5% |

| Compound | growth |
| --- | --- |
| CCCCCCCCCCCCCOC(=O)c1c(C)[nH]c(/C=C2\N=C(c3ccc[nH]3)C=C2OC)c1C | 18% |
| COc1ccc(C(=O)/C=C/c2ccc(Cl)cc2)cc1S(=O)(=O)Nc1c(N)nc(SC)[nH]c1=O | 81.4% |
| COC1=C(C)C(=O)N2[C@@H]1[C@H](c1ccccc1)OC21C=CC(=O)C=C1 | 32.6% |
| O=C(CCSc1nnc2n(Cc3ccccc3)c(=O)c3c4c(sc3n12)CCCC4)N1CCN(c2ccccc2)CC1 | 108% |
| NS(=O)(=O)c1ccc(NC(=O)/C(=C\c2ccc(Cl)cc2Cl)NC(=O)c2ccccc2)cc1 | 89.6% |
| CCOC(=O)C(=Cc1ccc(-c2ccccc2)cc1)C(=O)OCC | 39.7% |
| COc1cc(C2C(C(=O)OCc3ccccc3)=C(C)NC(C)=C2C(=O)OCc2ccccc2)cc(OC)c1OC | 46.4% |
| C=CC(=O)Nc1ccc(Nc2nccc(-c3ccc(N4CCCC4)c(C#N)c3)n2)cc1 | -5% (active) |
| O=C(Nc1ccccc1[N+](=O)[O-])c1ccc(Cl)c(Cl)c1 | 87.8% |
| C[C@H](C(=O)N(CCc1ccc(Cl)c(Cl)c1)Cc1cncs1)[C@@H]1CC[C@H](C[C@H](C)n2cc(CN3CCC(c4ccc(Cl)cc4)CC3)nn2)O1 | 98.7% |
| O=C(CSc1nc(-c2ccccc2)cc(=O)[nH]1)Nc1nc(-c2ccccc2)cs1 | 90% |
| Cc1ccc2nc(/C(C#N)=C(/CCCO)NC(Cc3ccccc3)C(=O)OCc3ccccc3)[nH]c(=O)c2c1 (stereo not given) | 183% |
| Cc1ccc(CNc2ccc3nc(CCC(C)C)[nH]c3c2)cc1 | 96.3% |
| O=C(C1=Cc2cc3ccccc3n2Cc2cnnn21)c1ccc(O)cc1 | 49.4% |
| CC(=O)O[C@H]1C[C@@H]2C(C)(C)C(=O)CC[C@@]2(C)c2ccc(C(C)C)cc21 | 102% |
| COc1ccc(/C=C(/c2ccccc2)[N+](=O)[O-])c(OC)c1 | 46.1% |
| C[C@]1(O)CC(=O)[C@]2(O)C3=C(C=C[C@]2(O)C1)C(=O)c1c(O)cccc1C3=O | 71.8% |
| N#C/C(=C\c1ccc([N+](=O)[O-])cc1)n1nnc2cc(F)c(F)cc21 | 58.4% |
| COc1ccc(C2=CC(c3cc(OC)c(OC)c(OC)c3)n3ncnc3N2)cc1 (stereo not given) | 27% |
| COc1ccc(C(=O)Cn2c(C(=O)c3ccc(Cl)cc3)nc3ccccc32)cc1 | 47.2% |
